From PubChem BioAssay AID743255 (National Center for Advancing Translational Sciences (NCATS), 2014)
In all, about 390,000 compounds went through this assay and about 910 (0.23%) were called active. Inconclusive results (about 5%) are left out. The sample holds actives, similar compounds and a random draw of the others, so the mix is not that of the screen. Calls come from the whole dose curve; as a rule, active = well fitted inhibition curve with a large enough effect; inconclusive = small, poorly fitted or top-dose-only effect; inactive = no such curve, though single readings can be large or run the other way.

The molecules below were run against Ubiquitin carboxyl-terminal hydrolase 1 (Homo sapiens) (UniProt O94782) (assay: Inhibitors of USP1/UAF1: Primary Screen). Conditions: recombinant USP1/UAF1, Ub-Rhodamine cleavage fluorescence; series mostly up to 57.1 µM; activity change, negative = inhibition: at the top concentration.
Sequence of Ubiquitin carboxyl-terminal hydrolase 1 (Homo sapiens) (O94782 whole entry, looked up): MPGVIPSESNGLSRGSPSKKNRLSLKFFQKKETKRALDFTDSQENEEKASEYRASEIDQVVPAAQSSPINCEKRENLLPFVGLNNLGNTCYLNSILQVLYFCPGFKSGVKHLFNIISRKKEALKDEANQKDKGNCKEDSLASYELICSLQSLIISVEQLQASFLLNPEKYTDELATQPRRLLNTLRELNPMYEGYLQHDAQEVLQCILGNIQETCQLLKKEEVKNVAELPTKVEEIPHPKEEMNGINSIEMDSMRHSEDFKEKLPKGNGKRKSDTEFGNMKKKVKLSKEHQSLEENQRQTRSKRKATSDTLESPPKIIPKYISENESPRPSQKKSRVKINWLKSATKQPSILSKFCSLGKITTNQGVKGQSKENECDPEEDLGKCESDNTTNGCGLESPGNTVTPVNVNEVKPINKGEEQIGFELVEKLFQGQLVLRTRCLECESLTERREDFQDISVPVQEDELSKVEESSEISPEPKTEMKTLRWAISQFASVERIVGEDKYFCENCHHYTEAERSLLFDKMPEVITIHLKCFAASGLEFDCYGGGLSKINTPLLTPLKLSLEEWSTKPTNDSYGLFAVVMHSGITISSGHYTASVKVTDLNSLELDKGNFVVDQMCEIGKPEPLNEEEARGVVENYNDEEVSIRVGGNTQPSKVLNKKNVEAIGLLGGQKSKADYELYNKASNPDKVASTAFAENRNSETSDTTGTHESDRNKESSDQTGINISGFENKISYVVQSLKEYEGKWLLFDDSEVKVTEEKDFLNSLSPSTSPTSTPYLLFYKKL
From the text: Deubiquitinating enzymes (DUBs) are a class of enzymes that can cleave isopeptide bond formed between the C-terminal carboxylate of ubiquitin and a lysine side-chain amino group on the target protein. Among them, ubiquitin specific proteases (USPs) constitute the largest DUB family. Human USPs are emerging as promising targets for pharmacological intervention because of their connection to a number of human diseases, including prostate, colon and breast cancer (1, 2), pediatric acute lymphoblastic leukemia (3), and familial cylindromatosis (4). The advantage of inhibiting USPs lies in the potential specificity of therapeutic intervention that can lead to better efficacy and reduce nonspecific side effects. In a collaboration between the University of Delaware and the NIH Chemical Genomics Center, a high-throughput screen assay was developed to screen for USP1/UAF1 inhibitors. This miniaturized assay has a fluorescent read-out and is used to screen the NIH Molecular Libraries Small Molecule Repository (MLSMR) in order to identify a small molecule that inhibits USP1. NIH Chemical Genomics Center [NCGC] NIH Molecular Libraries Probe Centers Network [MLPCN] MLPCN Grant: DA030552 Assay Submitter (PI): Zhihao Zhuang, University of Delaware 1. Priolo, C., et al. (2006) The isopeptidase USP2a protects human prostate cancer from apoptosis. Cancer Res 66, 8625-8632 2. Popov, N., et al. (2007) The ubiquitin-specific protease USP28 is required for MYC stability. Nat Cell Biol 9, 765-774 3. De Pitta, C., et al. (2005) A leukemia-enriched cDNA microarray platform identifies new transcripts with relevance to the biology of pediatric acute lymphoblastic leukemia. Haematologica 90, 890-898 4. Kovalenko, A., et al. (2003) The tumour suppressor CYLD negatively regulates NF-kappaB signalling by deubiquitination. Nature 424, 801-805
3 microliters of reagents (buffer in columns 3 and 4 as negative control and 1nM USP1/UAF1 complex in columns 1, 2, and 5-48) are dispensed into Greiner black solid bottom 1536-well assay plates. Compounds are then transferred via Kalypsys pin tool equipped with 1536-pin array (10nl slotted pins, V&P Scientific, San Diego, CA). Following an incubation step of 15 min at room temperature, 1ul of Ub-Rho substrate (150nM final concentration) is added to initiate the reaction. The plates are immediately centrifuged at 1000 rpm for 15 seconds, and subsequently transferred to a ViewLux high-throughput CCD imager (PerkinElmer) wherein kinetic measurements of fluorescence are acquired using 480 nm excitation/540 nm emission filter set (6 reads every 60 seconds, see Table 1). All reagents are diluted in an assay buffer consisting of 50mM HEPES (pH 7.8), 0.5mM EDTA, 0.1 mg/ml BSA, 1mM TCEP, and 0.01% Tween-20.
% is set by controls: 0 for no effect and ±100 for the full control effect; potency is the fitted concentration of half-maximal effect.
Note: nearly all actives have a fitted effect of over 60% in size.

| SMILES | Potency | activity change, negative = inhibition |
| --- | --- | --- |
| Cc1ccc(-n2c(/C=C/c3cccc(C(F)(F)F)c3)nc3ccccc3c2=O)cc1 |  | -2.31% (inactive) |
| CC(=O)C1(O)CCC2C3CCC4=C(Cl)C(=O)CCC4(C)C3CCC21C (stereo not given) |  | -6.63% (inactive) |
| Cn1cc(/C=C/c2nc3ccccc3c(=O)n2-c2ccccc2)c2ccccc21 |  | -33.4% (inactive) |
| O=C1C2CCN(CC2)C1(CO)CO |  | -25.6% (inactive) |
| Cc1c(C(=O)O)cccc1-n1c(C)cc(/C=C2\C(=O)NC(=O)N(c3ccc4c(c3)OCO4)C2=O)c1C |  | -1.73% (inactive) |
| CN(C)CC1Oc2ccccc2OC1(O)c1ccccc1 (stereo not given) |  | -24% (inactive) |
| COC(=O)C1=C(c2ccc(OCc3ccccc3)cc2)C[C@@H]2CC[C@H]1N2C(=O)NCc1cccc(F)c1 |  | -16.5% (inactive) |
| COc1cc(Cn2c(N)c(C(=O)NCc3ccco3)c3nc4ccccc4nc32)cc(OC)c1OC | 22.4 µM (active) |  |
| Cc1ncoc1C(=O)NCC1=C(c2cccc3ccccc23)C[C@@H]2CC[C@H]1N2Cc1ccco1 |  | -26.1% (inactive) |
| O=C1NC(=O)N(c2ccccc2)C(=O)/C1=C/c1ccc([N+](=O)[O-])s1 | 28.2 µM (active) |  |
| COc1cccc(N2C(=O)NC(=O)/C(=C\c3cn(C)c4ccccc34)C2=O)c1 | 11.2 µM (active) |  |
| COc1cc(C2c3cc4c(cc3C(O)C3COC(=O)C23)OCO4)cc(OC)c1OC (stereo not given) |  | -15.3% (inactive) |
| COC(=O)C1=C(c2ccccc2)C[C@@H]2CC[C@H]1N2C(=O)NCc1ccco1 |  | -13.6% (inactive) |
| C[N+](C)(C)CCOP(=O)([O-])OC[C@H](O)CO |  | 1.6% (inactive) |
| Cc1ccc(OC(=O)N(C)C[C@@H]2OCc3cnnn3CCCC(=O)N([C@H](C)CO)C[C@@H]2C)cc1 |  | -16.6% (inactive) |
